These results are taken from ChEMBL document CHEMBL4513216, “Probing the Open Global Health Chemical Diversity Library for Multistage-Active Starting Points for Next-Generation Antimalarials” (ACS Infect Dis, 2020).

Out of some 69,000 compounds screened, about 8,600 (12%) showed an effect of 50% or more. The full list was thinned out, with strong results kept by preference.

This experiment concerns Plasmodium berghei. The experiment can be described thus: Screen against P. berghei liver stage (PbLuc), transformed with Luciferase, at 10uM. It is filed as functional, HepG2. Conditions: tested at 10 uM.
For the compound `Cc1nc(C)n(CC2CCCN(Cc3cccc(F)c3F)C2)n1` (stereo not drawn), the INHIBITION was 31.2%.
For the compound `CCc1noc(CNCC2CCCN2c2cccnn2)n1` (stereo not drawn), the INHIBITION came to 19.5%.
The value for `CCc1nc(CSCc2csc(CS(C)(=O)=O)n2)cs1` was -29.2%; that for `CC1CN(Cc2cccc(CN)c2)CCO1` (stereo not drawn) was 59.1%.
As for `C=C(C)Cn1c(=O)nc(N)c2c(-c3ccc(OC)cc3)csc21`, the figure is 33.2%; as for `Cc1cccc(CN2CCN3C[C@H](Oc4cncnc4)C[C@H]3C2)n1`, 37.6%.
Consider `Cc1ccsc1C(=O)N1C[C@@H]2CN(Cc3ccoc3)CCO[C@@H]2C1`, for which the INHIBITION came to 2.27%.
Regarding `CSc1cccc(CN(C)C(=O)Nc2nc(C)n(C)n2)c1`, the INHIBITION came to 71.8%.
As for `O=C(c1cnccn1)N1CCC(Cc2cnc3[nH]ccc3c2)CC1`, the figure is 17.1%; as for `CCN(CC)C(=O)[C@@H]1C[C@@H](n2cc(-c3cccc(OC)c3)nn2)CN1`, 53.3%.
For the compound `CCN(CC)C(=O)CCn1ncc2c(Cl)cccc21`, the INHIBITION is recorded as -4.74%.
As for `O=C(CCC(F)(F)F)NCC1CCCS1` (stereo not drawn), the figure is 31.5%.
As for `Cc1cccc(-n2nnnc2C(C)(C)Nc2ccccc2C)c1`, the figure is 39.1%; as for `CCc1cccc(-n2nnc(C(=O)O)c2-c2ccncc2)c1`, 45.8%.
As for `Cn1nc(-c2ccccc2)c(Cl)c1C(=O)O`, the figure is 46.1%.
For the compound `CCCn1nccc1NC(=O)CN1CCc2c(nc(C3CC3)n2C)C1`, the INHIBITION was 5.7%.
As to `O=C(NC[C@H]1OC[C@@H](NCc2cccs2)[C@@H]1O)N1CCOCC1`, the INHIBITION was found to be -0.371%.
As for `Cc1nc(CN2CCOC(Cn3cncn3)C2)nc2ccccc12` (stereo not drawn), the figure is 21.1%; as for `CC(C)c1nccn1CC(=O)Nc1ccnn1C(C)C(C)C` (stereo not drawn), -5.51%; as for `O=C(Cc1ccsc1)N1CCCC2(COCCN(CC3CC3)C2)C1` (stereo not drawn), -14.3%.
For `CCSCCC(=O)Nc1ncn(Cc2cccnc2)n1`, the INHIBITION is listed as -11.1%.
In the case of `Cc1nc(C(=O)NC2CCN(CCOc3ccc(Br)cc3)CC2)cs1`, the INHIBITION worked out at 85.4%.
Turning to `Cc1noc(C)c1CN1C[C@@H](OCc2ccccn2)[C@H]2OCCC[C@H]21`, the INHIBITION turned out to be -14.4%.
On to `CN1[C@H](Cn2cncn2)C[C@@H]2CN(C3CCOCC3)CC[C@@H]21`, for which the INHIBITION turned out to be 34.6%.
Regarding `NCC(=O)N1CCCC1c1ccc(C(=O)NCc2ccoc2)s1` (stereo not drawn), the INHIBITION came out at 64.5%.
`COC(=O)Cn1c(=O)[nH]c2cn(-c3ccc(Cl)cc3)c(=O)n21`: the INHIBITION is on record as 0.547%.
The value for `Cc1cc(C(=O)NC(C)c2nnn[nH]2)c2ccc(C)c(C)c2n1` (stereo not drawn) was -11.6%; that for `O=C(N[C@@H]1CN(CCc2ccc(F)cc2)C[C@H]1O)c1cscn1` was 54.5%; that for `O=C(CNCC1CCCN1c1cccnn1)NCCc1cccs1` (stereo not drawn) was 28%.
As for `CCc1ocnc1C(=O)N1CCCC1c1noc(C(C)C)n1` (stereo not drawn), the INHIBITION amounted to 11.7%.
Consider `Cc1nc(C2CCCN(S(C)(=O)=O)C2)sc1Br` (stereo not drawn), for which the INHIBITION amounted to -7.66%.
As for `C=C(C)CNC(C)c1ccc(S(C)(=O)=O)c(F)c1` (stereo not drawn), the figure is -13.1%.
The value for `CCC(CC)C(=O)N1CCN(Cc2cc(-c3ccncc3)nn2C)CC1` was -8.12%; that for `NC(=O)c1cc2c(nc1CCOCc1ccccc1)CCC2` was 20.3%.
As for `CC(C)c1nc2c(n1C)CCN(CC(=O)Nc1cccnc1)C2`, the figure is -55.4%; as for `CCn1nnc2c1C(COCCN(C)C)CN(Cc1ccco1)C2` (stereo not drawn), 62.3%; as for `CCC(C)(N)c1nc(C(C)C)cc(=O)[nH]1` (stereo not drawn), -4.35%.
As to `O=C(Cc1cccs1)N1CC[C@H]2[C@@H]1CCC(=O)N2c1cccnc1`, the INHIBITION worked out at 30.7%.
With `CCN(CC)C(CNC(=O)c1ccc(-n2cncn2)cc1)c1ccsc1` (stereo not drawn), the INHIBITION turned out to be -2.46%.
For the compound `COc1ncccc1NC(=O)N(CC(C)C)C1CC1`, the INHIBITION was -2.19%.
The value for `Cc1nc(CN2C[C@@H]3CN(C(=O)c4ccco4)C[C@@H]3C2=O)cs1` was 40.4%; that for `CCCc1n[nH]cc1C(=O)NCC1COc2cc(OC)ccc2C1` (stereo not drawn) was -3.83%.
As for `CC(C)c1nc2c(n1C)CCN(Cc1cccc(C(N)=O)c1)C2`, the INHIBITION amounted to 34%.
In the case of `COC[C@@]12CC[C@@H](N3CCOCC3)C[C@H]1CCN(c1ncccc1C)C2`, the INHIBITION is listed as 45.8%.
As for `CC1CN(C)CCN1CC(=O)NCCOc1cccc(F)c1` (stereo not drawn), the figure is 22.007%; as for `CN(C)CC1CN(Cc2nnc(C(C)(C)C)o2)CCO1` (stereo not drawn), -104%; as for `CC(=O)Nc1ccc(CNc2cccc(OCCF)c2)cc1`, 25.2%.
For `CCN(Cc1cccc2c1OCO2)C(=O)Nc1ccccn1`, the INHIBITION is on record as -67.3%.
The value for `Cc1ccc(C)c(OCC(O)CN(C)CC(=O)Nc2cc(C)on2)c1` (stereo not drawn) was 84.3%.
As to `CN(CC1(O)CCCN(c2ccccn2)C1)C(=O)CC1CCOCC1` (stereo not drawn), the INHIBITION was -51.4%.
On to `CC(NC(=O)CCc1ccsc1)c1ccc2c(c1)NC(=O)CO2` (stereo not drawn), for which the INHIBITION is listed as 1.223%.
`COc1ccc(Cl)cc1C(=O)NC(CC(=O)O)c1cccs1` (stereo not drawn): the INHIBITION is 29.7%.
As for `COCc1cccc(C(=O)N2CCCC2)c1`, the figure is 1.98%; as for `COc1ccc(CN2CCC(c3nnc(-c4scnc4C)o3)CC2)cc1`, 54.5%.
The value for `Cc1nn(CCC(=O)N2CCN(Cc3cnn(C)c3C)CC2)c(C)c1Br` was 43.4%.
As for `Cc1cnn(CC2CN(Cc3nc4ccccc4o3)CCO2)c1` (stereo not drawn), the figure is -61.4%.
On to `Cc1ccc(S(=O)(=O)NCc2cccc(C(=O)N3CCCC3)c2)cc1F`, for which the INHIBITION is listed as -51.5%.
Take `CCNC(=O)Cc1n[nH]c(-c2cncc(Br)c2)n1`: the INHIBITION came to 39.3%.
With `Cc1noc([C@@]23CCO[C@@H]2CCN(C(=O)c2c(C)noc2C)C3)n1`, the INHIBITION worked out at 28.2%.
The value for `COc1cc(N2CC[C@@H]3O[C@@H](c4ccnc(C)n4)C[C@H]3C2)ncn1` was 45.8%; that for `COc1cccc(NC(=O)N2CCC(O)(C(F)(F)F)C2)c1` (stereo not drawn) was 79.1%.
Regarding `CC(C)n1cnnc1CN(C)C(=O)c1ccccc1N1CCOCC1`, the INHIBITION is recorded as 7.92%.
The value for `CNc1cc(C2CCCN2C(=O)CCc2ccccc2F)ccn1` (stereo not drawn) was 22%; that for `CNc1cccc(C2CCCN(C(=O)c3cnccn3)C2)n1` (stereo not drawn) was -37%.
As for `CC(NC(=O)NCCCn1cncn1)c1ccncc1` (stereo not drawn), the INHIBITION came out at 33%.
On to `Cc1cc(C)nc(C2CCN(C(=O)CCn3nnc4ccccc43)C2)n1` (stereo not drawn), for which the INHIBITION is 22%.
On to `CC1(C)Oc2ccc(S(=O)(=O)NCCCn3ccnc3)cc2NC1=O`, for which the INHIBITION is recorded as 17.4%.
As to `Cc1cnc2n(c1=O)C(CC(=O)NCc1ccc(Cl)cc1)CS2` (stereo not drawn), the INHIBITION came out at 61.2%.
The value for `COc1cc(F)ccc1-c1cc(CO)ccn1` was 37.7%; that for `c1cncc(N2CCOCC3(CN(Cc4cccs4)CCO3)C2)c1` (stereo not drawn) was 53.2%.
As for `Cc1ccc(N2CCCC(NCc3cccs3)C2)nn1` (stereo not drawn), the figure is -19.4%.
On to `CC(C)C[C@H](N)C(=O)N1CC2(CCNCC2)c2cc(Cl)ccc21`, for which the INHIBITION is listed as -28.2%.
As to `Cc1ncccc1NS(=O)(=O)Cc1cccc(F)c1`, the INHIBITION was found to be 3.19%.
The value for `CN(CCc1ccccn1)C(=O)CCC1CCCN(c2ccncc2)C1` (stereo not drawn) was 26.8%.
For `CSc1nsc(NC(=O)c2cc(C3CC3)nn2C)n1`, the INHIBITION is -64.85%.
As for `CN1CCN(C(=O)Cc2ccsc2)Cc2cccnc21`, the figure is 64.9%.
Consider `CNc1nc(C2CCCN2)nc2c1CCN(S(=O)(=O)C1CCCCC1)C2` (stereo not drawn), for which the INHIBITION is on record as -44.8%.
The value for `CCOc1ccc2oc(-c3cnn(C)c3C)c(O)c(=O)c2c1` was 0.207%.
Consider `COc1cc(N(C)Cc2noc(CC(C)C)n2)ncn1`, for which the INHIBITION was 43%.
Take `NC(=O)c1ccc(N2CCCCC2)c(NC(=O)c2cc(F)ccc2F)c1`: the INHIBITION worked out at 93.1%.
For `CN(CCc1ccccn1)C1CCCN(Cc2noc(C3CC3)n2)C1` (stereo not drawn), the INHIBITION worked out at 24.1%.
As for `Cc1nnc([C@@H]2CC[C@@H]3[C@@H](CCN3S(=O)(=O)c3cccnc3)O2)o1`, the figure is 14.2%; as for `Cc1noc(C)c1CC(=O)N1CC[C@@](C)(O)[C@H](Oc2ccccc2)C1`, 41.55%; as for `CNS(=O)(=O)c1cccc(CNC(=O)c2cnn(C)c2C)c1`, 11.3%.
The value for `c1ccc(C[C@H]2CN(Cc3nccs3)CC[C@@H]2OCC2CC2)cc1` was 62.5%.
As for `O=C1[C@@H]2CC[C@@H](CN(Cc3ccccc3OC(F)F)C2)N1CC1CC1`, the figure is 18.5%.
On to `C[S+]([O-])CCNC(=O)N1CCSC2(CCCCC2)C1` (stereo not drawn), for which the INHIBITION was 25.4%.
The value for `O=C(c1ccsc1)N1CCO[C@@H]2CN(Cc3ccco3)CC[C@@H]2C1` was 44.8%; that for `COc1ncccc1NC(=O)N1CCC(CNC(C)=O)CC1` was 7.9%; that for `CCOC(=O)c1sc(NC(=O)C(C)(C)C)c(C#N)c1C` was -43.6%.
As for `Cc1ccc2c(c1)C1(CCNCC1)CC2NCCO` (stereo not drawn), the figure is 55.7%.
As for `COCC(=O)NC(CC(C)C)c1nc2cccnc2n1C` (stereo not drawn), the INHIBITION is -0.232%.
Turning to `CCC(CNC(=O)CNC(C)=O)Oc1cccc(F)c1` (stereo not drawn), the INHIBITION came to 51.7%.
As for `COCc1noc(CN2CCC3(CC2)[C@H](O)C[C@@H]3OC)n1`, the INHIBITION came out at 15.8%.
The value for `CCN(CC)S(=O)(=O)c1ccc2c(c1)N(Cc1cccnc1)C(=O)CS2` was -3.5%; that for `CC(C)Cn1cc2nc(N)[nH]cc-2c1=O` was 29.2%; that for `Cc1cc(CNC(=O)CCc2c(C)nc3cc(O)nn3c2C)no1` was 15.5%.
Turning to `CCC[C@H]1CN(Cc2cncn2C)C[C@@H]1NC(=O)C1(COC)CCC1`, the INHIBITION was 28%.
On to `Cc1nc(C)c(C(=O)NCc2nc3cccc(C)c3n2C)o1`, for which the INHIBITION came out at 88.8%.
With `CC(=O)N1N=C(Cc2ccccc2)OC1C(=O)NCC(C)C` (stereo not drawn), the INHIBITION turned out to be -21.1%.
The value for `CNc1ncc(-c2ccnn2C2CCN(C(C)=O)CC2)cn1` was 42.6%.
On to `Cc1nc(CN2CCCN(CCOc3cccc(C#N)c3)CC2)no1`, for which the INHIBITION is recorded as 20.1%.
Regarding `Cc1cnc(C)c(N2CCCC(CC3CC3)(C(=O)O)C2)n1` (stereo not drawn), the INHIBITION worked out at 57.5%.
Regarding `NCC1CCN(c2cnn(CCCn3cccn3)c(=O)c2)CC1`, the INHIBITION came out at 61%.
The value for `CN(CCCc1cc(-c2ccccc2)no1)S(C)(=O)=O` was -42.55%; that for `O=C(Cn1c(=O)oc2ccccc21)N1Cc2cnn(CCO)c2C1` was 13.7%.
As for `Cc1nnc(N2CC[C@@]3(O)CCNC[C@H]3C2)c2ccccc12`, the figure is 25.8%; as for `CC(C)c1ccc(/C=C/CC(=O)NC2CCN(C(N)=O)CC2)cc1`, 83.5%.
